Data on 40 molecules can be found in PubChem BioAssay (Tox21).

Records with an inconclusive call do not appear. Where a call stands in place of a potency, no number is given. Active and inactive are the calls of the source. Calls come from the whole dose curve; as a rule, active = well fitted cell-killing curve with a large enough effect in the repeat runs; inconclusive = weak or mixed curves, or effect the other way; inactive = flat fitted curve, though single readings scatter.

The nature of this test: qHTS assay to identify small molecule antagonists of the androgen receptor (AR) signaling pathway using the MDA cell line - cell viability counter screen (AID 743041; note: nearly all actives have a fitted effect of over 45% in size). Conditions: MDA-kb2 viability, CellTiter-Fluor, 16 h, cells co-treated with R1881 androgen agonist; series mostly up to 70.3 µM. An excerpt: National Center for Advancing Translational Sciences [NCATS]
NIH Chemical Genomics Center [NCGC]
U.S. Environmental Protection Agency [EPA]
National Institutes of Environmental Health Sciences [NIEHS]
National Toxicology Program [NTP]
U.S. Food and Drug Administration [FDA]
Androgen receptor (AR), a nuclear hormone receptor, plays a critical role in AR-dependent prostate cancer and other androgen related diseases. Endocrine disrupting chemicals (EDCs) and their interactions with steroid hormone receptors like AR may cause disruption of normal endocrine function as well as interfere with metabolic homeostasis, reproduction, developmental and behavioral functions. To identify the compounds that inhibit AR signaling, MDA-kb2 AR-luc cell line (from ATCC, deposited by Wilson et al.) was used to screen the Tox21 10K compound library. MDA-kb2 AR-luc cell line is human breast carcinoma cell line that was stably transfected with a luciferase reporter gene under control of the MMTV promoter containing response elements for both androgen receptor (AR) and glucocorticoid receptor (GR). The cytotoxicity of the Tox21 compound library against the MDA-kb2 AR-luc cell line was tested in parallel by measuring the cell viability using CellTiter-Fluor assay (Promega, Madison, WI) in the same wells.
Tox21 Assay Protocol Summary:
MDA-kb2 AR-luc cells were dispensed at 3,000 cells/4 uL/well of culture medium into white wall/solid-bottom 1536-well plates using a Multidrop Combi (ThermoFisher Scientific, Waltham, MA) dispenser. After the assay plates were incubated at a 37C and 0% CO2 for 5 hr, 23 nL of compounds dissolved in DMSO, positive controls or DMSO only was transferred to the assay plate by a Pintool station (Kalypsys, San Diego, CA), followed by addition of 1 uL of agonist (R1881) in culture medium using a Bioraptr Flying Reagent Dispenser (FRD) workstation (Beckman Coulter, Indianapolis, IN, USA). The plates were incubated at a 37C and 0% CO2 for 16 h. After 15.5 h incubation, 1uL of CellTiter-Fluor reagent (Promega) was added using a Bioraptr FRD to each plate for measuring cytotoxicity. The fluorescence intensity was quantified on a ViewLux plate reader (PerkinElmer, Shelton, CT) following 30 min incubation at 37C and 0% CO2.
With `CC(S)C(=O)NCC(=O)O` (stereo not given), the Potency result was “inactive”.

Turning to `COc1cc2c(cc1OC)[C@@H]1CC(=O)[C@@H](CC(C)C)CN1CC2`, the Potency entry is “inactive”.

`O=C(CS(=O)Cc1ccco1)NC/C=C\COc1cc(CN2CCCCC2)ccn1` (stereo not given): the Potency result is “inactive”.

For `COC(=O)CCCCCCCC(=O)OC`, the Potency result is “inactive”.

Regarding `CCOc1cc([N+](=O)[O-])c(OCC)cc1N1CCOCC1`, the Potency entry is “inactive”.

For the molecule `O=C(O)C(=O)Cc1ccccc1`, the Potency result is “inactive”.

For the molecule `CC(=O)CCCCn1c(=O)c2c(ncn2C)n(C)c1=O`, the Potency result was “inactive”.

For the molecule `COC(=O)C1CC(=O)C(C(=O)OC)CC1=O` (stereo not given), the viability change, negative = cytotoxic is 6.75% [at 8.47 µM] (inactive).

Regarding `Cc1ccccc1N=O`, the Potency result was “inactive”.

For `CN(C)C(=O)CNC(=O)Cc1ccccc1`, the Potency result was “inactive”.

Take `CN(CCOc1ccc(NS(C)(=O)=O)cc1)CCc1ccc(NS(C)(=O)=O)cc1`: the Potency entry is “inactive”.

In the case of `O=S(=O)(O)CCN1CCN(CCO)CC1`, the Potency entry is “inactive”.

As for `Cc1ccc2c(c1)OCC(=O)CO2`, the Potency result is “inactive”.

With `CCNC(=O)C1CC(C)CCC1C(C)C` (stereo not given), the Potency result is “inactive”.

Turning to `O=C(Nc1ccc(Cl)c(Cl)c1)C1CC1`, the Potency result is “inactive”.

As to `ClCCCl`, the Potency result is “inactive”.

Turning to `CC(C)(C)c1n[nH]c(=S)n(N)c1=O`, the Potency entry was “inactive”.

Regarding `O=C(OCC1(COC(=O)c2cccnc2)CCCC(COC(=O)c2cccnc2)(COC(=O)c2cccnc2)C1O)c1cccnc1`, the Potency result is “inactive”.

For the molecule `C=Cc1ccccn1`, the Potency entry is “inactive”.

In the case of `C=C(C)C1CCC(C)(O)CC1` (stereo not given), the Potency result was “inactive”.

As for `Cc1nc2n(c(=O)c1CCN1CCC(c3noc4cc(F)ccc34)CC1)CCC[C@H]2O`, the Potency result is “inactive”.

Turning to `O=C1c2ccccc2C(=O)c2cc(S(=O)(=O)O)ccc21`, the Potency entry is “inactive”.

On to `CCC(C)(CCC(C)C)C(=O)O` (stereo not given), for which the Potency entry is “inactive”.

In the case of `Cc1ccc(S(=O)(=O)O)c(C)c1`, the Potency result is “inactive”.

Consider `C=C(C)C(=O)OCc1ccccc1`, for which the Potency entry was “inactive”.

With `C[C@H](N)[C@H](O)c1cccc(O)c1`, the Potency entry is “inactive”.

On to `CCCCOCCOC(=O)COc1nc(Cl)c(Cl)cc1Cl`, for which the Potency result was “inactive”.

Regarding `CC(C)CC(C)CC(C)CC(C)COC(=O)c1ccccc1C(=O)OCC(C)CC(C)CC(C)CC(C)C` (stereo not given), the Potency result was “inactive”.

For the molecule `COc1ccc(Br)c(C)c1`, the Potency result is “inactive”.

Consider `CNS(=O)(=O)CCc1ccc2[nH]cc(C3CCN(C)CC3)c2c1`, for which the Potency result was “inactive”.

Regarding `CCCCNC1CC(C)(C)NC(C)(C)C1`, the Potency result was “inactive”.

In the case of `CC(C)N(c1ccccc1)C(C)C`, the Potency entry is “inactive”.

For the molecule `COc1ccc(C2CNC(=O)C2)cc1OC1CCCC1` (stereo not given), the Potency entry is “inactive”.

With `CC(C)C[C@H](NC(=O)CNC(=O)[C@H](Cc1ccc(O)cc1)NC(=O)[C@H](CO)NC(=O)[C@H](Cc1c[nH]c2ccccc12)NC(=O)[C@H](Cc1cnc[nH]1)NC(=O)[C@@H]1CCC(=O)N1)C(=O)N[C@@H](CCCN=C(N)N)C(=O)N1CCC[C@H]1C(=O)NCC(N)=O` (stereo in doubt), the Potency result was “inactive”.

For `CCCCCCN`, the Potency entry was “inactive”.

`NC(CO)C(=O)NNCc1ccc(O)c(O)c1O` (stereo not given): the Potency result is “inactive”.

As for `Cc1cccc2nccnc12`, the Potency entry is “inactive”.

On to `CC(C)c1ccc2cc(C(C)C)ccc2c1`, for which the Potency entry was “inactive”.

As for `CN1CCN(CC(=O)N2c3ccccc3C(=O)Nc3cccnc32)CC1`, the Potency entry was “inactive”.

Consider `On1nnc2ccccc21`, for which the Potency entry is “inactive”.
